Assay outcomes deposited in PubChem BioAssay by Center for Chemical Genomics, University of Michigan.
This is one part of a sample in which hits are shown more often than they occur.
Dicer processing: human Dicer pre-microRNA cleavage inhibition. Q9UPY3. cat-ELCCA pre-miR-21 Dicer processing, chemiluminescence; active compounds read high. z-score at 25 µM. actives 6% (n = 47,000); in the data active means z-score above about 3, passing the limit was not always enough;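 further: plate controls were vehicle for no effect and no enzyme for full effect; higher signal means more uncleaved substrate so more Dicer inhibition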
An asterisk follows results filed as active.

SMILES	Dicer processing
CCOC(=O)Cc1nc2ccccc2o1	1.98
O=S(=O)(Nc1ccc2oc(-c3ccc(Cl)cc3)nc2c1)c1ccccc1	4.03*
O=C(/C=C/c1cccs1)Nc1ccc(N2CCOCC2)c(C(=O)O)c1	0.8
COC(=O)Cc1cc(=O)n2[nH]c(C(F)(F)F)c(-c3ccc(Br)cc3)c2n1	2.47
O=C1CC(c2cccs2)c2c(-c3ccccc3)nn(-c3ccccc3)c2N1 (configuration not stated)	0.79
Oc1ccccc1Nc1nc(NCc2ccco2)c2ccccc2n1	3.11*
COc1ccc(N=C2NC(=O)CC(C(=O)Nc3ccc(Br)cc3)S2)cc1 (configuration not stated)	-0.42
COc1ccc(C2C3=C(CC(C)(C)CC3=O)Nc3cc4c(cc32)OCO4)cc1 (configuration not stated)	6.19*
CCCN1C(=O)N(C)C2NC(=O)NC21 (configuration not stated)	0.55
CCOC(=O)CSc1nc2c(c(=O)[nH]1)C1(CCCCC1)Cc1ccccc1-2	-0.76
O=c1sc2ccccc2n1CCCOc1ccc(Cl)cc1	-0.31
CN(NC1OC(=O)c2ccccc21)c1ncc(Cl)cc1C(F)(F)F (configuration not stated)	0.04
COc1ccc(/C(O)=C2\C(=O)C(=O)N(CCN3CCOCC3)C2c2ccc(F)cc2)cc1 (configuration not stated)	3.24*
CSc1sc(C(=O)Nc2cccc(C(F)(F)F)c2)cc1C#N	0.02
O=C(O)c1ccc2c(=O)n3c4ccccc4nc3c3ccc(C(=O)O)c1c23	3.15*
COc1ccc2c(c1)CCC1C2=NN(C)C1c1ccc(C(C)C)cc1 (configuration not stated)	1.12
COc1ccc(/C(O)=C2/C(=O)C(=O)N(CCCN(C)C)C23C(=O)N(C)c2ccccc23)cc1 (configuration not stated)	3.72*
CC1=C(C(=O)OCC(C)C)C(c2cccs2)C2=C(CCCC2=O)N1 (configuration not stated)	-0.81
CN1CCc2c(sc3[nH]c(=S)n(-c4ccccc4)c(=O)c23)C1	-0.72
CCOC(=O)C1=C(C)NC2=C(C(=O)CC(C)(C)C2)C1c1c(C)nn(-c2ccccc2)c1C (configuration not stated)	1.3
CCOc1ccccc1C1C(C(=O)OC)=C(C)NC2=C1C(=O)c1ccccc12 (configuration not stated)	0.84
Cc1cccc2c(=O)c(C(=O)O)c[nH]c12	0.73
CSc1sc(C(=O)NNC(=O)c2ccc(Cl)cc2)cc1S(=O)(=O)C(C)C	2.41
O=C(CSc1nc2ccccc2nc1SCC(=O)N1CCOCC1)N1CCOCC1	1.49
Cc1ccc(C(=O)/C=C/S/C=C/C(=O)c2ccc(C)cc2)cc1	-1.9
SMILES	Dicer processing
CCCCN1Cc2c(n(CC(=O)c3ccc(OC)cc3)c3cc(-c4ccccc4)nn3c2=O)C1=O	0.14
O=C1CC(Cc2ccccc2)C(=O)N1c1ccncc1 (configuration not stated)	-0.5
COC(=O)/C(C#N)=C/c1cccc(Br)c1	9.3*
O=C(Cn1nnc2sc3c(c2c1=O)CCCC3)NCc1ccco1	2.14
COc1ccccc1-c1coc2c(CN(C)C3CCCCC3)c(O)ccc2c1=O	1.88
CC(C)(C)CC(C)(C)NC(=O)C(Cl)Cl	-0.45
Cc1[nH]c2ccccc2c1C(=O)CSc1nnc(-c2ccco2)n1C	2.93
COc1ccc(-c2coc3cc(OCc4ccc(Br)cc4)cc(O)c3c2=O)cc1OC	3.88*
CCCCOc1ccccc1C1C(C(=O)OCC)=C(C)NC2=C1C(=O)CC(C)(C)C2 (configuration not stated)	-0.77
COc1ccccc1-c1coc2cc(OC(=O)c3ccco3)ccc2c1=O	0.65
CCOC(=O)C1CCN(C(=O)Nc2ccc(F)cc2F)CC1	-0.78
O=C(CS(=O)(=O)c1ccc(Cl)cc1)c1ccccc1	2.46
Cc1ccc(S(=O)(=O)NCc2ccc3c(c2)OCO3)cc1C	0.26
Cn1nc2sc3ccccc3n2c(=O)c1=O	-1.49
Oc1ccc(Nc2nc(-c3ccccc3)nc3ccccc23)cc1	2.24
O=C(O)COCC(=O)Nc1ccccn1	0.85
COc1ccc(C(OCC(O)Cn2cnc3c2c(=O)n(C)c(=O)n3C)(c2ccccc2)c2ccc(OC)cc2)cc1 (configuration not stated)	1.86
Clc1ccccc1CN1CCN(Cc2cccnc2)CC1	1.38
Cc1cccn2cc(-c3cccc(S(=O)(=O)N4CC(C)CC(C)C4)c3)nc12 (configuration not stated)	0.16
Cc1sc2c(c1C)C(=O)/C(=C\Nc1ccccn1)S(=O)(=O)N2C	0.25
COc1ccc(-c2cc(-c3nc4c5c(ncn4n3)CCC5)[nH]n2)cc1	-0.65
CCOC(=O)NC(=S)Nc1ccc(N2CC(C)OC(C)C2)cc1 (configuration not stated)	0.9
O=C(CCSc1nnc2ccccn12)Nc1cccc(-c2nc3ccccc3s2)c1	6.1*
Cc1cc(C)c(C#N)c(SCSc2ccccc2)n1	-0.77
CCOC(=O)NC(=O)/C(C#N)=C/c1ccc(N(C)C)cc1	3.41*
CCCOC(=O)COc1ccc2c(=O)c(Oc3ccc(OC)cc3)c(C(F)(F)F)oc2c1	0.64
CCNC(=O)N(Cc1ccccc1)Cc1cccnc1	1.9
CCOC(=O)c1c(C)n(CCO)c2ccc(O)cc12	1.93
COc1ccc(OC)c(NC(=O)CSc2nccn2C)c1	-1.27
Nc1nc2c(nc(N3CCN(c4ccccc4)CC3)n2[C@H]2O[C@@H](CO)[C@H](O)[C@@H]2O)c(=O)[nH]1	-0.68
